The values below come from PubChem BioAssay (EPA / NIEHS).

Experiment [1] concerns the target Bile acid receptor (Homo sapiens) (UniProt Q96RI1). Nature of the experiment: OT_FXR_FXRSRC1_0480: Odyssey Thera (OT) 8-hour HEK293T Protein-Complementation Assay for Farnesoid X receptor/SRC-1 Co-activator (AID 2283383). Summed up:
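HEK293T cells expressing FXR and SRC-1 fused to reporter fragments were dosed with compound for 8 h; fluorescence from the reconstituted reporter marked co-activator recruitment. Gain of signal was fitted against the DMSO baseline.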

For experiment [2] the target is unchanged. The experiment in a line: OT_FXR_FXRSRC1_1440: Odyssey Thera (OT) 24-hour HEK293T Protein-Complementation Assay for Farnesoid X receptor/SRC-1 Co-activator (AID 2283384). Summed up: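 HEK293T cells were dosed with compound and read 24 h later by fluorescence intensity from protein-fragment complementation reporting FXR/SRC-1 co-activator interaction. Gain of signal was fitted relative to DMSO negative control as baseline.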

Experiment [3] has as its target Retinoic acid receptor RXR-alpha (Homo sapiens) (UniProt P19793). The experiment in a line: OT_NURR1_NURR1RXRa_0480: Odyssey Thera (OT) 8-hour HEK293T Protein Complementation Assay for Nurr1/retinoid X receptor (RXR) (AID 2283385). Summed up:
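HEK293T cells expressing Nurr1 and RXRα fused to reporter fragments were dosed with compound for 8 hours. Complex formation was read as fluorescence intensity and analysed as gain of signal against DMSO as baseline.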

Experiment [4] shares this target. Nature of the experiment: OT_NURR1_NURR1RXRa_1440: Odyssey Thera (OT) 24-hour HEK293T Protein Complementation Assay for Nurr1/retinoid X receptor (RXR) (AID 2283386). Summed up:
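HEK293T cells were dosed with compound and read 24 h later by fluorescence intensity in a protein-fragment complementation format, where Nurr1–RXRα interaction reconstitutes a split reporter. Activity was fitted as gain of signal relative to DMSO baseline.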

The target of experiment [5] is Peroxisome proliferator-activated receptor gamma (Homo sapiens) (UniProt P37231). Nature of the experiment: OT_PPARg_PPARgSRC1_0480: Odyssey Thera (OT) 8-hour Protein-Complementation Assay for Peroxisome Proliferator-activated Receptor Gamma / SRC-1 Co-activator (AID 2283387).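 Further: nuclear to cytoplasmic split Venus YFP fluorescence ratio reporting PPARg SRC-1 interaction.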 Summed up: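 HEK293T transiently transfected with PPARg and SRC-1 fused to Venus YFP fragments, compounds 8 h at 37C. Fixed, Draq5-stained cells imaged; nuclear/cytoplasmic 488 nm fluorescence ratio over at least 350 cells per image; gain fitted versus DMSO.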
Peroxisome proliferator-activated receptor gamma (Homo sapiens), sequence (P37231 whole entry, looked up, the tested form may be a part): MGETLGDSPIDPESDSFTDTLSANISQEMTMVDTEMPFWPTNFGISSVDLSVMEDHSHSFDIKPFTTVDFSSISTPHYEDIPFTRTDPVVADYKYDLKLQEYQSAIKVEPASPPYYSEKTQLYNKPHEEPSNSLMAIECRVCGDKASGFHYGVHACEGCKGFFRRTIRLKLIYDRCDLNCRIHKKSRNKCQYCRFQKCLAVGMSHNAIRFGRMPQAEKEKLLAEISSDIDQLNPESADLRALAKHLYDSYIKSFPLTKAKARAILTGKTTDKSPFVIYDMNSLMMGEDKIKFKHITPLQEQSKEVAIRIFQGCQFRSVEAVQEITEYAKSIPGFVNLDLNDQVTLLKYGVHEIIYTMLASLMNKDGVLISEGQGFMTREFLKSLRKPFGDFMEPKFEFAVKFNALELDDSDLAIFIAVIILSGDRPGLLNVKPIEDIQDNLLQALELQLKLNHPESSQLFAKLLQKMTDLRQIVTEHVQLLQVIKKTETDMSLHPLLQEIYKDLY

Experiment [6] has the same target. The experiment in a line: OT_PPARg_PPARgSRC1_1440: Odyssey Thera (OT) 24-hour Protein-Complementation Assay for Peroxisome Proliferator-activated Receptor Gamma/ SRC-1 Co-activator (AID 2283388). Summed up:
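Readout is the 488 nm N/C fluorescence ratio from fixed, Draq5-stained HEK293T cells after 24 h compound exposure. Cells carried transiently transfected PPARg and SRC-1 fused to Venus fragments, transfected 48 h before treatment.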

A short description of experiment [7]: CEETOX_H295R_11DCORT: CeeTox H295R High-throughput Steroidogenesis Assay for 11-Deoxycortisol (11DCORT) (AID 2283432; active means hit-call score of the fitted dose curve at least 0.9, where 1 is the maximum; inactive means score below 0.9;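 on AC50: 11-deoxycortisol secreted into the medium measured by LC-MS/MS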). The note with it: actives raise or lower the signal. Summed up: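 H295R cells prestimulated 48 h with 10 uM forskolin, then exposed 48 h to chemical in 0.1% DMSO. 11-Deoxycortisol in medium quantified by HPLC-MS/MS after MTBE extraction; bidirectional fit versus DMSO. MTT viability read in same wells.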

The nature of experiment [8]: CEETOX_H295R_OHPREG: CeeTox H295R High-throughput Steroidogenesis Assay for OH-Pregnenolone (OHPREG) (AID 2283434; active means hit-call score of the fitted dose curve at least 0.9, where 1 is the maximum; inactive means score below 0.9). The note with it: actives raise or lower the signal. Summed up: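 Human adrenal H295R cells were prestimulated 48 h with 10 uM forskolin, then exposed 48 h to chemical in 0.1% DMSO. Medium 17alpha-hydroxypregnenolone was quantified by HPLC-MS/MS after MTBE extraction; bidirectional fitting versus DMSO baseline.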

Experiment [9] is described as follows: CEETOX_H295R_OHPROG: CeeTox H295R High-throughput Steroidogenesis Assay for OH-Progesterone (OHPROG) (AID 2283435; active means hit-call score of the fitted dose curve at least 0.9, where 1 is the maximum; inactive means score below 0.9). The note with it: actives raise or lower the signal. Summed up:
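H295R human adrenal cells were prestimulated 48 h with 10 uM forskolin, then exposed 48 h to test chemical (0.1% DMSO final). 17alpha-hydroxyprogesterone in medium was measured by HPLC-MS/MS after MTBE extraction; bidirectional fitting vs DMSO.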

Experiment [10] can be described thus: CEETOX_H295R_ANDR: CeeTox H295R High-throughput Steroidogenesis Assay for Androstenedione (ANDR) (AID 2283436; active means hit-call score of the fitted dose curve at least 0.9, where 1 is the maximum; inactive means score below 0.9). The note with it: actives raise or lower the signal. Summed up:
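H295R human adrenal cells (passages ≤10) were exposed to test chemicals for 48 h; androstenedione in medium was MTBE-extracted and quantified by HPLC-MS/MS against a 7-point standard curve. Bidirectional fitting used DMSO as baseline.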

Inconclusive results are not listed. More than one record can exist for a structure, and the calls need not agree. Calls of active or inactive are those of the source. How the source made its calls, unless noted: active means hit-call score of the fitted dose curve at least 0.9, where 1 is the maximum; inconclusive means response in the unintended direction; inactive means score below 0.9.

Retinoic acid receptor RXR-alpha (Homo sapiens), sequence (P19793 whole entry, looked up, the tested form may be a part): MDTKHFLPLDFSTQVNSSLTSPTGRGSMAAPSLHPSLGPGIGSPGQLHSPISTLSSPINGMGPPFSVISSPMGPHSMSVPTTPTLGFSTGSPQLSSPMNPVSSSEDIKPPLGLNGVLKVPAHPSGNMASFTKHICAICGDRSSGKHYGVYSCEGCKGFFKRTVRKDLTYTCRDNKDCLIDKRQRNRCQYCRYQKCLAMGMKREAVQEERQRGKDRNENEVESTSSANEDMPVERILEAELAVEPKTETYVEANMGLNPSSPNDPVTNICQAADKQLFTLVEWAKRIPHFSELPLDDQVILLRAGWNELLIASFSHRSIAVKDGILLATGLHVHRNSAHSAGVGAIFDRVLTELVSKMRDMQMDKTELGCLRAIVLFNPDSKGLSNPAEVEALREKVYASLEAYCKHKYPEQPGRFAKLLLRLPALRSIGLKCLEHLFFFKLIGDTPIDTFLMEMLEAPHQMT
Bile acid receptor (Homo sapiens), sequence (Q96RI1 whole entry, looked up, the tested form may be a part): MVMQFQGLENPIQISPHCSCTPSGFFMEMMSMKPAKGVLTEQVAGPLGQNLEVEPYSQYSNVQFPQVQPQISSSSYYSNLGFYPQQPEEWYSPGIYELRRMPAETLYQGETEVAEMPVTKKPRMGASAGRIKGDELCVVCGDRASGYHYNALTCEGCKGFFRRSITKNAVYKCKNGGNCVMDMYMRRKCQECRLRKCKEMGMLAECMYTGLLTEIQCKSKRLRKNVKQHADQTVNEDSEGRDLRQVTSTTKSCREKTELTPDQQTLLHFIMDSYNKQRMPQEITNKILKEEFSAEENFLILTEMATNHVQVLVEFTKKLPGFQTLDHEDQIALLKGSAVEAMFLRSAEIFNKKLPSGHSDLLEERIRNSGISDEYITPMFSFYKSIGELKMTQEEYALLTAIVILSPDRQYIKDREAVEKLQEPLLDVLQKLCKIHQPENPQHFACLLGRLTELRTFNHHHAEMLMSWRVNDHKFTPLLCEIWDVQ

For the molecule `CN(C)c1ccccc1`, the result in experiment [1] and in experiment [2] was inactive.

For `Nc1ccc(Oc2ccc(N)cc2)cc1`, the molecule was called inactive in experiment [3], in experiment [4], in experiment [5], in experiment [6] and in [9]. Further, the AC50 (in general, the midpoint of the concentration-response curve, whichever way the signal moves) in experiment [7] was 24.2 µM (active); in experiment [8], 5.04 µM (active).

Consider `c1ccc(C2CO2)cc1` (centres undefined), for which the call in experiment [3], in experiment [4], in [5] and in [6] was inactive.

For the molecule `N#CC(Br)Br`, the molecule was classed as inactive in experiment [2], in experiment [5] and in experiment [6].

`O=Cc1ccco1`: in experiment [3], the outcome was inactive.

In the case of `Oc1ccc2ccc3cccc4ccc1c2c34`, the molecule was classed as inactive in experiment [3], in experiment [4] and in [9]. Further, the AC50 in experiment [4] was 9.46 µM (active); in experiment [7], 18.8 µM (active); in experiment [8], 25 µM (active).

Regarding `O=[N+]([O-])c1ccc(Oc2ccc(Cl)cc2Cl)cc1`, the AC50 in [3] was 75.3 µM (active). In addition, the molecule was classed as inactive in experiment [3], in experiment [5], in experiment [6], in experiment [8] and in experiment [9].

As for `CC(O)CCO` (centres undefined), the call in experiment [3], in [4], in experiment [5] and in [6] was inactive.

For the molecule `CC(C)(C)OOC(C)(C)CCC(C)(C)OOC(C)(C)C`, in [3], the call was inactive.

As to `CCCCCCCCCCCCCN1CC(C)OC(C)C1` (centres undefined), the AC50 in experiment [3] is 72.5 µM (active); in experiment [4], 81.7 µM (active); in [7], 9.71 µM (active); in [8], 12.5 µM (active); in experiment [9], 17.6 µM (active). Further, the molecule was called inactive in experiment [4], in [5] and in [6].

On to `COC(=O)c1ccccc1N`, for which the molecule was called inactive in [3], in experiment [4], in experiment [5] and in experiment [6].

Consider `CCN(CC)CCO`, for which the result in experiment [3], in experiment [4], in experiment [5] and in experiment [6] was inactive.

As for `CNC(=O)Oc1cccc2c1OC(C)(C)C2`, the molecule was called inactive in experiment [3], in experiment [4], in experiment [5], in experiment [6], in [7] and in [8]. In addition, the outcome in [9] and in experiment [10] was inactive.

As to `CCCCC(CC)COC(=O)c1ccc(C(=O)OCC(CC)CCCC)c(C(=O)OCC(CC)CCCC)c1` (centres undefined), the molecule was classed as inactive in [3], in experiment [4], in experiment [5] and in experiment [6].

As for `ClC1=C(Cl)C2(Cl)C3C(Cl)C=CC3C1(Cl)C2(Cl)Cl` (centres undefined), the outcome in [3], in experiment [4], in experiment [5] and in experiment [6] was inactive.

Take `CCOc1cccc(C2(N3CCN(c4ccccc4)CC3)CCC(C)CC2)c1` (centres undefined): the outcome in experiment [3], in experiment [4], in experiment [5], in experiment [6] and in experiment [7] was inactive. Besides, the figures for the AC50 in [8] and in experiment [9] were 81.7 µM (active) and 35.7 µM (active), respectively.

For `Nc1ccc([N+](=O)[O-])cc1`, the concentration at half-maximal activity (AC50) was 13.3 µM (active) in experiment [2] and 26.9 µM (active) in experiment [4]. Besides, the call in [3], in experiment [4], in experiment [5] and in experiment [6] was inactive.

On to `C1=Cc2cccc3cccc1c23`, for which the result in experiment [3], in experiment [4], in experiment [5] and in experiment [6] was inactive.

With `O=C1CCCO1`, the outcome in experiment [2], in experiment [3], in experiment [5] and in [6] was inactive.

On to `O=C(O)C1C2CCC(O2)C1C(=O)O` (centres undefined), for which, in [3], the AC50 was 74.3 µM (active) and the molecule was classed as inactive.

As for `OCCOCCO`, the result in [2], in [3], in [5] and in [6] was inactive.

Regarding `Oc1ccccc1Cl`, the call in [3], in experiment [4], in experiment [5] and in experiment [6] was inactive.

Regarding `C[N+](C)(C)CC1CO1` (centres undefined), the call in experiment [3], in experiment [4], in experiment [5] and in [6] was inactive.

For `c1ccc2c(c1)oc1ccccc12`, the call in [3] and in [4] was inactive.

On to `CS(=O)(=O)NC(=O)c1cc(Oc2ccc(C(F)(F)F)cc2Cl)ccc1[N+](=O)[O-]`, for which the call in experiment [1], in experiment [5] and in experiment [6] was inactive.

`c1ccc(N=Nc2ccccc2)cc1`: the call in [3], in [4], in experiment [5], in experiment [6], in experiment [7] and in experiment [8] was inactive. In addition, the outcome in experiment [9] was inactive.

Regarding `CC(C)(C)C(O)(CCc1ccc(Cl)cc1)Cn1cncn1` (centres undefined), the call in experiment [3], in experiment [4], in experiment [5] and in [6] was inactive. Further, the AC50 in experiment [7] is 1.85 µM (active); in experiment [8] it was 0.503 µM (active); in experiment [9], 0.552 µM (active).

`CCCSC(=O)N(CCC)CCC`: the molecule was called inactive in [3].

With `O=C(N[C@H](c1ccccc1)[C@@H]1CN2CCC1CC2)c1c(Cl)ccc(C(F)(F)F)c1Cl`, the outcome in experiment [1], in experiment [5] and in experiment [6] was inactive.

Take `[Cl-].[Cl-].[Hg+2]`: the outcome in experiment [5] and in experiment [6] was inactive.

Regarding `[As]#[In]`, the molecule was called inactive in experiment [3] and in [8].

On to `O=[N+]([O-])C(Br)(CO)CO`, for which the call in [4], in experiment [5] and in experiment [6] was inactive.

Consider `ClC1=C(Cl)[C@]2(Cl)[C@H]3[C@H]([C@@H]4C=C[C@H]3C4)[C@@]1(Cl)C2(Cl)Cl`, for which the molecule was classed as inactive in [5] and in [6].

Regarding `CCCCCOC(=O)c1ccccc1C(=O)OCCCCC`, the molecule was called inactive in experiment [3], in experiment [5], in experiment [6], in [7], in experiment [8] and in experiment [9].

For the molecule `Nc1cc(Cl)cc(C(=O)O)c1Cl`, the molecule was classed as inactive in experiment [5] and in [6].

In the case of `CCCCCCCCn1sccc1=O`, the molecule was called inactive in [5] and in experiment [6].

For the molecule `Cn1cc(-c2ccccc2)c(=O)c(-c2cccc(C(F)(F)F)c2)c1`, the result in experiment [3], in [5], in experiment [6], in [7], in experiment [8] and in [9] was inactive.

As for `Brc1ccc(Oc2ccccc2)cc1`, the call in experiment [3], in experiment [5] and in experiment [6] was inactive.

Consider `C=CCc1ccc2c(c1)OCO2`, for which the call in experiment [3], in experiment [5] and in experiment [6] was inactive.

Consider `O=C(Nc1ccccc1)c1ccccc1I`, for which the outcome in [3], in experiment [5], in experiment [6] and in experiment [10] was inactive. Moreover, the half-maximal activity concentration (AC50) in experiment [7] was 27.8 µM (active); in experiment [8], 32.3 µM (active); in experiment [9], 40.9 µM (active).

On to `Clc1ccc(C(c2ccc(Cl)cc2)C(Cl)Cl)cc1`, for which the AC50 in experiment [3] is 92.4 µM (active). The result in experiment [5] and in [6] was inactive.

On to `N#CC(Br)(Br)C(N)=O`, for which the result in experiment [3], in experiment [4], in experiment [5], in experiment [6], in [8] and in experiment [9] was inactive.

With `CCCCOC(=O)c1ccccc1C(=O)OCc1ccccc1`, the molecule was called inactive in [3], in [5] and in experiment [6].
